Assay results as given in PubChem BioAssay AID602296 (Broad Institute, 2012).
The campaign covered roughly 2,000 compounds. About 190 (9.5%) were called active. Roughly 14% stayed inconclusive and do not appear here.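 How the source made its calls: active means fitted activation curve crossing 40% at a concentration no higher than the sample's top valid tested dose; inconclusive means flat fitted curve at 30% to 70% activation, or poor curve fit; inactive means signal decrease, flat curve within 30%, or the rest.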 These entries were drawn from the full list.

test: HSF-1 reporter activators over prolonged exposure, confirmation, cell-based, mouse, luciferase, cherry-pick, dose (AID 602296); details: NIH3T3-HGL HSF-1 response element luciferase, 48 h; series mostly up to 26 µM; activation: at the top concentration;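 further: test compounds applied by themselves with no MG132 co-treatment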

activation, inactive:
Cc1onc(-c2ccccc2)c1C(=O)N/N=C/c1cccc(O)c1 -6.78%
C=CCc1ccc(OCC(O)CO)c(OC)c1 (centres undefined) -2.53%
NC(=O)c1ccc(NC(=O)CC23CC4CC(CC(Br)(C4)C2)C3)cc1 2.54%
Cc1cccn2c(=O)nc(SCC(=O)N3N=C(c4cccs4)CC3c3ccc(F)cc3)nc12 (centres undefined) -21.7%
O=C(NNc1c(F)c(F)cc(F)c1F)c1ccc(Cl)nc1 7.76%
CCOc1ccc(CN(C)CC(O)COC(c2ccc(OC)cc2)c2ccc(OC)cc2)cc1 (centres undefined) -94%
O=C(/C(=N/N=C/c1ccc(O)c(O)c1)c1ccccc1)c1ccccc1 -87.1%
Cc1ccc(Cl)c2c1=NC(=O)C=2c1[nH]c(=S)[nH]c1O -16.3%
Cc1ccc(N(Cc2ccc(C(=O)Nc3ccccc3C(=O)NCc3ccco3)cc2)S(C)(=O)=O)cc1C -8.84%
CC(C)=C1C2CCC1C1C(=O)N(c3nc(-c4ccccc4)c(C)s3)C(=O)C21 (centres undefined) -19.2%
COc1ccc(CCNC(=O)C2CCCN(Cc3nc(-c4ccccc4C)oc3C)C2)cc1OC (centres undefined) -12.3%
O=C1[C@@H]2Cc3c([nH]c4ccccc34)C(c3ccc([N+](=O)[O-])cc3)N2C(=O)CN1C1CC1 (some centres undefined) -1.65%
CC(=O)c1ccc(N=C2C(=O)Nc3ccccc32)cc1 10.8%
Cc1ccc(-c2[nH]c3ccccc3c2C(C[N+](=O)[O-])c2ccco2)cc1 (centres undefined) -25.2%
Cc1cc(Sc2nnc(N)s2)c2ccccc2n1 -101%
CC12CN(C(=S)Nc3ccccc3)CC(C)(CN(C(=S)Nc3ccccc3)C1)C2=O 5.01%
COC(=O)Nc1ccc(S(=O)(=O)N2CCC(C(=O)N3CCCC(C)C3)CC2)cc1 (centres undefined) 8.64%
COc1ccccc1C(=O)NCCCNC(=O)c1ccccn1 1.6%
COc1cc(-c2nnc(SC/C=C/c3ccccc3)n2N)cc(OC)c1OC -22.3%
NCCCCCc1nnc(SC/C=C/c2ccccc2)o1 -5.43%
COc1cccc(-c2c(C(=O)N/N=C(\C)c3ccc(Cl)s3)nnn2-c2nonc2N)c1 -28.4%
C=C(C)Cn1c(SCC(=O)O)nnc1-c1ccc(OC)cc1 -2.32%
CC(=O)COc1cccc2ccc(/C=C/c3ccc(Br)s3)nc12 1.39%
Cc1[nH]n(-c2ccccc2)c(=O)c1C(C[N+](=O)[O-])c1ccc(F)cc1 (centres undefined) -47.7%
S=c1[nH]nc(-c2cc(-c3ccccc3)n[nH]2)n1/N=C/C(Br)=C/c1ccccc1 -108%
C=CCn1c(C2CCCCC2)n[nH]c1=S -1.72%
COc1ccc2cc(S(=O)(=O)N3CCCCC3)ccc2c1S(=O)(=O)N1CCCCC1 -15.5%
CCOC(=O)COc1ccc(/C=C2/SC(=Nc3ccccc3)N(Cc3cccnc3)C2=O)cc1OC -37.4%
CCCCc1nnc(NC(=O)C(C)Sc2nc(C)cc(=O)[nH]2)s1 (centres undefined) 2.97%
CCn1c(CNC(C)=O)nnc1SCC(=O)c1ccc(Br)cc1 -12% [at 12 µM]
COc1ccc(C(CCNCc2ccccc2)c2ccc(F)cc2)cc1 (centres undefined) -7.83%
Nc1cnn(Cc2ccc(F)cc2)c1 -9.5%
CC1=CC(C)(C)Nc2ccc(OC(=O)C(Cc3ccccc3)N3C(=O)c4ccccc4C3=O)cc21 (centres undefined) -75.7%
CCOc1ncccc1C(=O)N(C)CC1COc2ccccc2O1 (centres undefined) 4.02%
O=C(CCCN1C(=O)c2cccc3cccc(c23)C1=O)Nc1ccon1 9.55%
CCN(CC)CCOc1ccc(/C(=C(/Cl)c2ccccc2)c2ccccc2)cc1 -59%
CCCCN(C)C(=O)C1CCC(CNS(=O)(=O)c2ccc3c(c2)CC(C)N3C(=O)C2CC2)CC1 (centres undefined) -24.4%
Brc1ccc2c(c1)C(c1cccnc1)=NNC(c1cccs1)=N2 -23.4%
Cc1ccc(-n2c(C)cc(C(=O)COc3c(CO)cc(F)cc3CO)c2C)cc1C -13%
Cc1c(NC(=O)CSc2nnc3c4ccccc4n(CCc4ccccc4)c3n2)c(=O)n(-c2ccccc2)n1C -30.7%
CC(=O)Nc1ccc(N2C(=O)C3C4CC(=O)C(c5ccccc54)C3C2=O)cc1 (centres undefined) -4.5%
O=c1[nH]c(CSc2ccccn2)nc2c1oc1ccccc12 -99.2%
C=CCn1c(COc2ccc(CC)cc2)nnc1SC/C(O)=C(\C#N)c1nc2ccccc2[nH]1 -17.9%
O=C(CSC1=NCCN1)Nc1cccc(C(F)(F)F)c1 -21.6%
S=C(NCCSCc1ccc(Cl)c(Cl)c1)Nc1ccccc1 -55.3%
CC1(C)CC(=O)C2=C(C1)N1C(=C(C#N)C2c2ccc(Cl)cc2)N=C(N)c2ccccc21 (centres undefined) -53.2% [at 12 µM]
O=C(CNS(=O)(=O)c1ccc(Br)s1)NCc1ccccc1 0.286%
Cc1ccc(CNC(=O)Cn2ccc3ccccc3c2=O)o1 10.8%
CNC(=O)N(O)C1N(/N=C/c2c(F)cccc2Cl)C(=S)SC1(C)C (centres undefined) -5.57%
FC(F)(F)c1ccc(Sc2nnc(-c3cccs3)n2CC2CCCO2)nc1 (centres undefined) 5.38%
Clc1ccc(CCNc2nc3ccccc3n3nnnc23)cc1 -11.4%
O=C(Nc1cccc(Cl)c1)N1CCC(CO)(CCOc2ccccc2)CC1 6.61%
COc1ccc(/C=C/C(=O)c2ccc(O)cc2)cc1COc1ccc(F)cc1 -71.3%
Oc1cc(-c2ccccc2)c2ccccc2c1 -26.3%
Cc1nc2cc3nc(C(F)(F)F)[nH]c3cc2[nH]1 -1.68%
COc1ccccc1CCC(=O)OCC(=O)Nc1c(Br)cc(C)cc1Br -11.2%
O=C(NCCc1ccc(O)c(O)c1)C1COc2ccccc2O1 (centres undefined) -31.9%
CC(NC(=O)c1ccc(C(C)(C)C)cc1)C(c1cccs1)N1CCOCC1 (centres undefined) 3.38%
CCNC(=O)C(=O)NCc1ccncc1 -12.5%
CCn1cnc2c1c(=O)n(Cc1nnc3n1-c1ccccc1SC3)c(=O)n2Cc1ccccc1 -8.97%
N#Cc1cc(Cl)c(NCC2CCCO2)cc1C#N (centres undefined) -8.57%
Cc1ccc(S(=O)(=O)NNC(=O)c2sc3nc(C)cc(C)c3c2-n2cccc2)cc1 -31.5%
Clc1ccc(CO/N=C/c2c(-c3ccccc3)nc3n2CCS3)c(Cl)c1 -67.9%
Cc1ccc(-c2nc3ccccc3[nH]2)cc1NC(=O)c1ccc2c(c1)OCO2 3.91%
COc1cccc(NC=C2C(=O)OC3(CCCCC3)OC2=O)c1 -0.84%
Cc1sc2nc(CSc3cccc(C(F)(F)F)c3)[nH]c(=O)c2c1C -6.05%
COc1ccc(N2C(=O)CC(Sc3nnnn3-c3ccc(F)cc3)C2=O)cc1 (centres undefined) -104%
CC(C(=O)Nc1ccccc1Br)N1c2cccc3cccc(c23)S1(=O)=O (centres undefined) -32.6%
CC(=O)c1ccc(N2CCN(C(=O)c3n[nH]c4ccccc34)CC2)cc1 -5.87%
Cc1ccc(C(=O)Cn2nnc(-c3ccccc3-n3cnnn3)n2)cc1 7.09%
COc1ccccc1NC(=O)C1=C(C)NC2=C(C(=O)CC(c3ccc(OC)c(OC)c3)C2)C1c1coc2ccccc2c1=O (centres undefined) -44.2%
Cc1ccc(S(=O)(=O)N(C)c2ccc(C)c([N+](=O)[O-])c2)cc1 0.076%
CCOC(=O)C1=C(C)Nc2nc3ccccc3n2C1c1ccncc1 (centres undefined) 1.53%
COc1ccc(NC(=O)C(NCC(C)C)c2ccccc2)cc1Cl (centres undefined) -0.667%
O=S(=O)(c1ccc(-n2cnnn2)cc1)N1CCNCC1 -0.865%
CCCCCCCCCCCC(=O)c1c(O)cccc1O -66.3%
O=C(NC1CCCN(Cc2ccccc2F)C1)c1cccs1 (centres undefined) -6.74%
O=C(O)c1cc([N+](=O)[O-])c(NCCC2=CCCCC2)c([N+](=O)[O-])c1 -5.64%
O=C(Nc1cccc(Cl)c1)C1CCCN(S(=O)(=O)c2ccc(F)cc2)C1 (centres undefined) -0.929%
COC(=O)Nc1ccc(S(=O)(=O)Nc2cccc3ccccc23)cc1 -34.8%
O=C(CCn1c(=O)oc2ccccc21)Nc1ccccc1 5.77%
CC1(C)Cc2nc(NCCN3CCOCC3)c(C#N)cc2CO1 -12.8%
CC(=O)C1=C(O)C(=O)N(c2nccs2)C1c1ccccc1 (centres undefined) -6.69%
Cc1[nH]nc(-c2ccc(O)c(C)c2O)c1-c1cnn(-c2ccccc2)c1 -13.3%
CCOC(=O)C1=C(C)Nc2ncnn2C1c1ccc2c(c1)OCO2 (centres undefined) -2.17%
COCCCNC(=O)c1c[nH]c2ccc(S(=O)(=O)N3CCc4ccccc43)cc2c1=O -7.37%
NS(=O)(=O)c1ccc(CCNC(=O)c2ccc([N+](=O)[O-])s2)cc1 -4.33%
CC(=O)Cc1cc(O)c2ccccc2c1OC(=O)c1ccccc1 9.89%
O=C1CC(NNc2ccccc2)C(=O)N1c1ccccc1 (centres undefined) -54.7%
Cc1cc(NC(=O)c2cc(C)on2)n(-c2ccccc2)n1 -10.5%
CCOC(=O)c1c(NC(=O)c2nn(CC)cc2Br)c(C#N)nn1-c1ccccc1 -52.7%
Cc1oc2ccc(NS(=O)(=O)c3ccc(C(C)(C)C)cc3)cc2c1C(=O)Nc1ccccc1 -31.3%
CCCc1[nH]nc2c1C(c1cc(OC)ccc1F)C(C#N)=C(N)O2 (centres undefined) -18.2%
O=C(CN1C(=O)NC(Cc2c[nH]c3ccccc23)C1=O)Nc1cccc(S(=O)(=O)N2CCOCC2)c1 (centres undefined) -5.34%
CCOC(=O)C(C)(C)N(Cc1ccc(C)cc1)S(=O)(=O)c1ccc(Cl)c([N+](=O)[O-])c1 -87.3%
Oc1ccc(-c2cnc(-c3ccc(O)cc3)nc2)cc1 -63.3%
Cc1cccc2cc(CN(Cc3ccco3)C(c3nnnn3CCc3ccccc3)C(C)C)c(=O)[nH]c12 (centres undefined) -36.5%
COCCNC(=O)c1cccc(OC2CCN(Cc3ccc(Cl)c(F)c3)CC2)c1 -23.6%
CCCCOCCCN1CC(=O)N2[C@@H](Cc3c([nH]c4ccccc34)C2(C)C)C1=O -3.37%
Cc1ccc(-c2cc(C(F)(F)F)c(C#N)c(SCC(=O)O)n2)cc1 -15.1%
CCOC(=O)C1=C(c2ccccc2)NC(=O)NC1c1cc(Br)c(O)c(OC)c1 (centres undefined) -26.7% [at 12 µM]
CCCn1nc([N+](=O)[O-])c(C(C#N)c2nc3ccccc3o2)c(Cl)c1=O (centres undefined) -72.7%
O=C(COC(=O)c1ccc(S(=O)(=O)NCc2ccco2)cc1)Nc1ccccc1OC(F)F 7.76%
Cc1cc(C)nc(Sc2nc(Cl)nc(N(c3ccccc3)c3ccccc3)n2)n1 -20.4%
